ELG1 repair inh: ELG1-dependent DNA repair inhibition. actives 2.3% (n = 330,000). HEK293T ELG1-luciferase reporter, luminescence, 16 h; DNA damage induced by 5-fluorouridine. Potency, µM (series often up to 46.1 µM), most hits filed as inhibitors; note: nearly all actives have a fitted effect of over 55% in size
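5-Fluorouridine DNA damage + compound/DMSO, 2,000 cells/well, 16 h, 37 °C/5% CO2. ONE-Glo, 30 min RT, luminescence. Readout = decrease in reporter signal.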
TDP1 cell CPT: growth inhibition of DT40 Tdp1-/-;hTDP1 cells with camptothecin (screen for TDP1 inhibitors). chicken DT40 Tdp1-/-;hTDP1 cells + 20 nM CPT, ATP luminescence, 48 h. Potency, µM (highest dose often 46.2 µM), actives largely listed as inhibitors. actives 12% (n = 420,000). AID 686979; note: nearly all actives have a fitted effect of over 55% in size
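Chicken DT40 Tdp1-/- cells stably complemented with human TDP1 were seeded at 400 cells/well in medium containing 20 nM camptothecin, exposed to pin-transferred compounds, and grown at 37 °C for at least 48 hr. Viability was read as ATP luminescence.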
HT1080NT lethal: kills 2HG-producing HT-1080-NT fibrosarcoma cells | HT-1080-NT fibrosarcoma viability, CellTiter-Glo ATP luminescence, 48 h | Potency, µM (top dose mostly 46.1 µM), most hits filed as cytotoxic | actives 1.6% (n = 360,000) | AID 686970;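 note: NT is the 2HG producing partner of a matched IDH1 knockdown line; nearly all actives have a fitted effect of over 55% in size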
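A 48-hour cytotoxicity screen used HT-1080-NT cells plated 2 hours before compound delivery. ATP-based CellTiter-Glo luminescence measured viability, normalized to DMSO and no-cell controls.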
IL-1B inflam inh: inhibitors of inflammasome signaling (IL-1 beta secretion). AID 743279. actives 4.7% (n = 360,000). activity change, % at 57.5 µM. THP-1 LPS/ATP IL-1B secretion, AlphaLISA, 16 h; hits give low values; in the data active = activity change below about -50%; inconclusive = mostly about -30% to -49%
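THP-1 cells pretreated 1 hr with compounds (up to 57.5 uM final), then stimulated with LPS (250 ng/mL final) plus ATP (1.25 mM final); secreted IL-1B measured by AlphaLISA after 16 hr, decreased signal indicating inhibition.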
HT1080 IDH1KD tx: HT-1080 IDH1 knockdown cell toxicity (counter line); HT-1080 IDH1 knockdown viability, ATP luminescence, 48 h; Potency, µM (doses to about 46.1 µM), actives largely listed as cytotoxic; actives 2% (n = 360,000); AID 686971
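Knockdown cells (IDH1KD HT-1080) received compounds 2 h after plating at 750 cells/well and were kept 48 h at 37 °C in 5% FBS RPMI. A CellTiter-Glo luminescence read gave % activity for curve fitting.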
TDP1 cell noCPT: qHTS for Inhibitors of human tyrosyl-DNA phosphodiesterase 1 (TDP1): qHTS in cells in absence of CPT. DT40 Tdp1-/- hTDP1 cells, no CPT, ATP luminescence, 48 h. Potency, µM (highest dose often 46.2 µM), hits mostly inhibitors. actives 15% (n = 420,000); note: nearly all actives have a fitted effect of over 55% in size
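DT40 Tdp1-/-;hTDP1 cells, no CPT (DMSO vehicle only), 400 cells/well; compounds pin-transferred; ≥48 hr, 37 °C; CellTiter-Glo 30 min RT dark, luminescence read.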
Hits are given with their value; n = inactive; u = inconclusive; x = no result given; [ ] = another dose, or the depositor's remark. Shown are actives, neighbours in structure and some others; about 19% of the full set was active somewhere. Unless noted, calls come from the whole dose curve; as a rule, active = well fitted curve in the direction sought with a large enough effect; inconclusive = small, poorly fitted or top-dose-only effect, or another doubt; inactive = no such curve, though single readings can be large; an effect the other way counts as inactive or inconclusive.

SMILES	ELG1 repair inh	TDP1 cell CPT	HT1080NT lethal	IL-1B inflam inh	HT1080 IDH1KD tx	TDP1 cell noCPT
CC(NC(=O)C12CC3CC(C1)CC(n1cncn1)(C3)C2)C12CC3CC(CC(C3)C1)C2 (stereo unspecified)	n	10µM	n	n	n	8.2µM
COc1cccc(CC(=O)Nc2ccc3c(c2)c(=O)n(C)n3-c2ccc(C(C)(C)C)cc2)c1	x	26µM	u	n	n	u
CCOc1ccccc1CNC(=O)CN1C(=O)c2cccnc2Oc2ccc(Cl)cc21	x	u	x	x	x	16µM
COc1ccc(OC)c(NC(=O)c2cnc(N3CCCCC3)c3ccccc23)c1	x	10µM	x	x	x	8.2µM
CCOC(=O)[C@@H]1[C@H]2COc3ccccc3[C@@H]2N2C(=O)N(c3cccc(Cl)c3)C(=O)[C@@]12C	n	u	n	n	n	16.4µM
O=C1c2ccccc2NC(c2ccccc2O)N1Cc1ccco1 (stereo unspecified)	x	u	x	x	x	16µM
CC(C)NC(=O)Cn1nc(N2CCN(c3ccccc3)CC2)ccc1=O	x	n	x	x	x	n
COCCNc1oc(-c2ccc(COc3ccc(OC)cc3)o2)nc1C#N	x	n	x	x	x	u
COc1cc(CN(C(=O)c2ccc(OC(C)C)cc2)C2CCS(=O)(=O)C2)cc(OC)c1OC (stereo unspecified)	x	n	x	x	x	n
CCCCCCOc1ccc(C(=O)NCCCn2ccnc2)cc1	n	u	n	n	n	u
CC(C)C[C@H](N)c1cn([C@@H](Cc2ccc(O)cc2)C(=O)N2CCNCC2)nn1	n	n	n	n	n	n
COc1cc(OC)cc(-c2nc(-c3ccccc3OC)no2)c1	n	u	n	n	n	u
COc1cccc(N/C(=N/C(=S)Nc2ccc(C)cc2C)Nc2nc(C)cc(C)n2)c1	26µM	u	u	n	u	18µM
O=C(COc1ccc(F)cc1)Nc1ccccc1OCc1cc(=O)n2ccccc2n1	x	n	x	x	x	n
O=S(=O)(Nc1ccccc1C(F)(F)F)c1ccc(N2CCCCS2(=O)=O)cc1	x	n	x	x	x	n
COc1ccc(N(CC(=O)Nc2cc(Cl)ccc2C)S(=O)(=O)c2c(C)n[nH]c2C)cc1	n	4.1µM	u	n	u	5.2µM
O=C(OCc1cccc(C(F)(F)F)c1)c1cc([N+](=O)[O-])ccc1N1CCOCC1	n	u	n	-59.9	n	u
O=C(COc1ccc(C(=O)NCCN2CCOCC2)cc1)Nc1cccc(C(F)(F)F)c1	n	n	n	n	n	u
CC(C)C[C@H]1CNC(=O)C(=O)N1CC1CCN(CCC(C)c2ccccc2)CC1 (stereo partly specified)	x	n	n	n	n	n
O=c1[nH]c2cc3c(cc2cc1CN(CCc1ccccc1)Cc1nnnn1CC1CCCO1)OCO3 (stereo unspecified)	n	u	n[9.24 µM]	n	n	23µM
COc1ccc(-c2c(C)oc3c(CN4CCOCC4)c(O)ccc3c2=O)cc1	n	n	n	n	n	n
Cc1c(Cl)cccc1N=C1NC(=O)CS1	x	n	n	n	n	n
Cc1cc(C(=O)C[N+]2(C)CCOCC2)c(C)n1-c1ccc(Br)cc1	n	u	n	-69	n	u
O=[N+]([O-])c1cc(F)c(N2CCOCC2)cc1N1CCCCC1	n	n	n	n	n	n
C#CCn1c(=NC(=O)CN2C(=O)CCC2=O)sc2cccc(OC)c21	n	n	n	n	n	u
SMILES	ELG1 repair inh	TDP1 cell CPT	HT1080NT lethal	IL-1B inflam inh	HT1080 IDH1KD tx	TDP1 cell noCPT
CCc1ccccc1NC(=O)Cn1c(=O)oc2ccccc21	x	2.3µM	x	x	x	0.46µM
CCCN(CCC)Cc1cc(=O)oc2ccc3ccccc3c12	x	u	n	n	u	u
Cc1cc(N2CCN(C(c3ccnc4ccccc34)c3nnnn3-c3c(C)cccc3C)CC2)c2ccccc2n1 (stereo unspecified)	x	6.5µM	n	-56	n	4.6µM
O=C(CN1CCN(S(=O)(=O)c2ccc(Br)s2)CC1)NCC1CCCCC1	x	n	n	n	n	u
C/C(=N\Nc1cccc(Cl)c1)c1ccc(-n2ccnc2)cc1	n	u	n	u	n	16.4µM
CCc1ccc(NC(=O)CSC2=Nc3ccccc3C3=NC(CC(=O)NCc4ccccc4)C(=O)N23)cc1 (stereo unspecified)	x	n	x	x	x	n
CSc1ccc(CCNC(=O)c2cc3n(n2)CCCN(Cc2ccc(C)cc2)C3=O)cc1	x	5.8µM	x	x	x	u
CC1CCC(N2CC(=O)N(C3CCCC3)C(c3ccc(Cl)cc3)C2=O)CC1 (stereo unspecified)	x	u	x	x	x	16µM
Cc1ccc2oc(=O)c3cc(C(=O)NCCCN4CCN(C)CC4)sc3c2c1	n	u	u	n	n	u
CCOC(=O)c1ccc2ncc(-c3ccccc3)nc2c1	u	n	u	n	n	n
COc1ccc(N=Cc2cc(Cc3ccccc3Cl)cc([N+](=O)[O-])c2O)cc1OC	u	u	n	n	n	25.9µM
CCOC(=O)c1c(C)[nH]c(C(=O)OCc2csc(CC(=O)Nc3ccccc3C)n2)c1C	u	16µM	n	n	n	13µM
CCn1c(=O)c2sccc2n2c(CCCC(=O)NCCc3ccc(S(N)(=O)=O)cc3)nnc12	n	n	n	n	n	n
O=C(O)c1cccc(NC(=O)c2cc3cc(Br)cc(Br)c3oc2=O)c1	x	n	x	x	x	n
CSCC[C@H](NS(=O)(=O)c1ccc(C)cc1)C(=O)N1CCC(C(=O)N[C@@H](Cc2ccc(O)cc2)C(=O)O)CC1	n	n	n	n	n	n
COC(=O)c1ccc(CSc2ccc3nnc(-c4ccc(OC)c(OC)c4)n3n2)o1	x	u	n	n	n	10µM
CC(=O)Nc1ccc2c(c1)nc(CCN1CCC(C)CC1)n2C	n	n	n	n	n	n
O=C(COc1coc(CN2CCN(c3ccccc3F)CC2)cc1=O)NC1CCCC1	n	n	n	n	n	u
Fc1ccccc1N1CCN(C(c2ccnc3ccccc23)c2nnnn2-c2ccc3c(c2)OCCO3)CC1 (stereo unspecified)	x	u	n	n	n	21µM
O=[N+]([O-])c1c(Nc2ccccn2)cc(Cl)c2nonc12	u	1.84µM	u	-101.1	u	5.17µM
COc1cc2c(cc1OC)C(c1ccc(Cl)cc1)=NCC2	n	16.4µM	n	u	n	8.2µM
Oc1ccc2ccccc2c1CN1CCOCC1	n	n	n	n	n	n
CCn1nc2cc(C(=O)NCc3cc(C(F)(F)F)cc(C(F)(F)F)c3)ccc2c1OC	u	n	u	-57	u	n
CC1CC(C)CN(C(=O)COC(=O)CNC(=O)C23CC4CC(CC(C4)C2)C3)C1 (stereo unspecified)	u	n	n	n	n	n
Clc1ccc(-c2nnc3sc(-c4ccc(Br)o4)nn23)cc1	n	u	n	n	n	n
Cc1oc2c(O)c(O)ccc2c(=O)c1-c1cnn(-c2ccccc2)c1	u	u	u	n	u	18µM
